Experimental findings from PubChem BioAssay (NCI) are described below.

Structures are written as SMILES. Values joined by “and” are separate entries in the source; they are usually repeats but may differ in a detail not shown here. Equal entries are not always repeated. About 83,000 compounds went through this panel and 20% of them were active in at least one assay; those are over-represented in the sample as a whole.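 The test compound was applied at a single concentration to cells in 96-well plates for 48 hours, and percent growth was recorded.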 Active and inactive are the calls of the source. How the source made its calls: active means growth percent below 10; inactive means the rest.

The subject of one experiment is UACC-62 melanoma. Kind of experiment: NCI-60 one-dose screen, 48 h (100 = growth as untreated, 0 = no growth, -100 = all killed). To be noted: 10 µM unless noted.
In a further experiment the test system is TK-10 renal. The description is as above. To be noted: 10 µM unless noted.

Consider `O=C1c2cccnc2-c2nccc3ccnc1c23`, for which the growth in the experiment with UACC-62 melanoma was -95.5% [100 µM] (active) and -100% [100 µM] (active); in the experiment on TK-10 renal it was -100% [100 µM] (active).

Turning to `C=C1C(=O)O[C@@H]2C[C@@]3(C)CC(=O)C=C(C)[C@@H]3C[C@H]12`, the growth in the experiment on UACC-62 melanoma was -95.6% [100 µM] (active) and -86.6% [100 µM] (active); with TK-10 renal it was -87.6% [100 µM] (active) and -78.7% [100 µM] (active).

For the molecule `COc1ccc2c(C)cc(N/N=C/c3ccc(C)s3)nc2c1`, the growth with UACC-62 melanoma was -86.5% [100 µM] (active) and -100% [100 µM] (active); in the experiment on TK-10 renal it was -66.6% [100 µM] (active) and -100% [100 µM] (active).

Consider `COc1ccc(C2c3cc4c(c(OC)c3CC3OCC(=O)C32)OCO4)cc1OC` (configuration not stated), for which the growth was 26% [100 µM] (inactive) and 3.65% [100 µM] (active) in the experiment on UACC-62 melanoma; 46.4% [100 µM] (inactive) and -11% [100 µM] (active) in the experiment with TK-10 renal.

Turning to `CC/C(Cl)=N\OC(=O)Nc1ccc(OC)cc1`, the growth in the experiment with UACC-62 melanoma was -92.2% [100 µM] (active) and -94.2% [100 µM] (active); in the experiment on TK-10 renal it was -100% [100 µM] (active).

On to `O=C(NC1=NC2C=CC([N+](=O)[O-])=CC2S1)C(=O)Nn1c(=S)[nH]c2ccccc2c1=O` (configuration not stated), for which the growth was -8.33% [100 µM] (active) and 16.8% [100 µM] (inactive) in the experiment with UACC-62 melanoma; 7.66% [100 µM] (active) and 13.1% [100 µM] (inactive) in the experiment with TK-10 renal.

As for `CCOC(=O)COc1cc(-c2ccccc2)nc2cc(F)ccc12`, the growth with UACC-62 melanoma is 67.3% [100 µM] (inactive) and 60.3% [100 µM] (inactive); with TK-10 renal, 95.9% [100 µM] (inactive) and 90.1% [100 µM] (inactive).

With `NC(N)=Nc1ccc(CC(N)C(=O)O)cc1` (configuration not stated), the growth with UACC-62 melanoma is 89% [12.5 µM] (inactive) and 94.1% [12.5 µM] (inactive); in the experiment on TK-10 renal it was 107% [12.5 µM] (inactive) and 111% [12.5 µM] (inactive).

For the molecule `Cc1ccc(C)c(NC(=O)/C(=N\N)C(c2cnc3ccc([N+](=O)[O-])cc3n2)[N+](=O)[O-])c1` (configuration not stated), the growth with UACC-62 melanoma was 46.3% [100 µM] (inactive) and 15.7% [100 µM] (inactive); in the experiment with TK-10 renal, 146% [100 µM] (inactive) and 18.1% [100 µM] (inactive).

Regarding `C/C(O)=C/c1nc2sc(C)c(C)c2c(=O)s1`, the growth in the experiment with UACC-62 melanoma is 19.1% [100 µM] (inactive) and 37.1% [100 µM] (inactive); in the experiment with TK-10 renal, 50.2% [100 µM] (inactive) and 46.7% [100 µM] (inactive).

Regarding `CC1(C)S[C@H](CN)N[C@H]1C(=O)OC(c1ccccc1)c1ccccc1`, the growth with UACC-62 melanoma was 34.2% [100 µM] (inactive) and -100% [100 µM] (active); in the experiment with TK-10 renal, 49% [100 µM] (inactive) and -32.5% [100 µM] (active).

Regarding `C=C(C)C1CC2(C)C(C)CC(OC(=O)/C(C)=C\C)CC2C(OC(=O)/C(C)=C\C)C1O` (configuration not stated), the growth with UACC-62 melanoma is 5.5% [100 µM] (active); in the experiment with TK-10 renal, 34.6% [100 µM] (inactive) and 71% [100 µM] (inactive).

For `Cc1cc2nn(C3CCCO3)nc2cc1C` (configuration not stated), the growth in the experiment with UACC-62 melanoma is 70.8% [100 µM] (inactive) and 101% [100 µM] (inactive); in the experiment on TK-10 renal, 81.3% [100 µM] (inactive) and 101% [100 µM] (inactive).

For the molecule `COC(=O)C(=O)C(C(=O)C(=O)Nc1ccc(Cl)c(Cl)c1)c1nc2ccc(C(=O)c3ccccc3)cc2[nH]c1=O` (configuration not stated), the growth in the experiment on UACC-62 melanoma was 43.9% [100 µM] (inactive) and 6.66% [100 µM] (active); in the experiment with TK-10 renal, 89.4% [100 µM] (inactive) and 14.4% [100 µM] (inactive).

On to `N#CC1(C#N)C2CCCCC23OC(=N)C1(C#N)C(c1ccccc1)O3` (configuration not stated), for which the growth in the experiment with UACC-62 melanoma was -40.1% [100 µM] (active); with TK-10 renal it was -29% [100 µM] (active).

As to `Cc1ccc(OCC2OC(n3cnc4nc(Cl)nc(Cl)c43)CC2Oc2ccc(C)cc2)cc1` (configuration not stated), the growth with UACC-62 melanoma is -72.2% [100 µM] (active) and -100% [100 µM] (active); with TK-10 renal it was 1.81% [100 µM] (active) and -100% [100 µM] (active).

With `COc1ccc2nc(NC(=O)/C(C#N)=C/c3ccccc3)sc2c1`, the growth in the experiment on UACC-62 melanoma is 36.9% [100 µM] (inactive) and 15.8% [100 µM] (inactive); in the experiment on TK-10 renal it was 52.5% [100 µM] (inactive) and -23.1% [100 µM] (active).

Take `COC(=O)C(Cc1nc2ccccc2[nH]c1=O)C(=O)C(=O)Nc1cc(C(F)(F)F)ccc1Cl` (configuration not stated): the growth in the experiment with UACC-62 melanoma was -87.8% [100 µM] (active) and -39.4% [100 µM] (active); with TK-10 renal it was -90.1% [100 µM] (active) and 0.262% [100 µM] (active).

For the molecule `NNc1[nH]c(=S)[nH]c1C(N)=O`, the growth in the experiment with UACC-62 melanoma is 98.3% [100 µM] (inactive) and 90.9% [100 µM] (inactive); in the experiment on TK-10 renal it was 121% [100 µM] (inactive) and 111% [100 µM] (inactive).

As to `COc1cc2c(cc1-c1coc3cc(O)ccc3c1=O)OCO2`, the growth in the experiment with UACC-62 melanoma is 58.8% [100 µM] (inactive) and 55% [100 µM] (inactive); in the experiment on TK-10 renal it was 81.2% [100 µM] (inactive) and 3.05% [100 µM] (active).

For `CCCCCCCCCC(O)CC(=O)c1c(O)cccc1O` (configuration not stated), the growth in the experiment with UACC-62 melanoma was -96.8% [100 µM] (active) and -100% [100 µM] (active); with TK-10 renal, 4.56% [100 µM] (active) and 1.03% [100 µM] (active).

For `C=C1C(=O)OC2/C=C(\CO)CC/C=C(\CO)CC(OC(=O)C(C)C)C12` (configuration not stated), the growth in the experiment on UACC-62 melanoma was -89.5% [100 µM] (active) and -98.8% [100 µM] (active); in the experiment on TK-10 renal, -97% [100 µM] (active) and -96.5% [100 µM] (active).

`Cc1ccc(/C=C2/N=C(N/N=C\c3ccccc3)NC2=O)cc1`: the growth in the experiment on UACC-62 melanoma is 28.2% [100 µM] (inactive) and 56.4% [100 µM] (inactive); with TK-10 renal, -15.5% [100 µM] (active) and 0.251% [100 µM] (active).

For `Cc1ccc(OC2CC(n3cnc4ncnc(Cl)c43)OC2Oc2ccc(C)cc2)cc1` (configuration not stated), the growth in the experiment on UACC-62 melanoma is 11.7% [100 µM] (inactive) and -100% [100 µM] (active); in the experiment on TK-10 renal, 85% [100 µM] (inactive) and -100% [100 µM] (active).

In the case of `CCOC(=O)C(=O)C(CCC(=O)c1ccc2ccccc2c1O)C(=O)OCC` (configuration not stated), the growth in the experiment on UACC-62 melanoma was 85.4% [100 µM] (inactive) and 81.5% [100 µM] (inactive); with TK-10 renal, 125% [100 µM] (inactive) and 106% [100 µM] (inactive).

Regarding `CCC1OC2(C)CC(C#N)(C#N)C1(C#N)C(=N)O2` (configuration not stated), the growth was 34.6% [100 µM] (inactive) in the experiment with UACC-62 melanoma and 92.1% [100 µM] (inactive) in the experiment on TK-10 renal.

In the case of `CSc1nc(Br)nc2ncn(C3CC(Oc4ccc(C)cc4)C(COc4ccc(C)cc4)O3)c12` (configuration not stated), the growth in the experiment with UACC-62 melanoma is 84.5% [100 µM] (inactive) and -65.3% [100 µM] (active); in the experiment on TK-10 renal, 111% [100 µM] (inactive) and -100% [100 µM] (active).

In the case of `CCC(c1ccc(N(C)C)cc1)C1NC(=S)NC1=O` (configuration not stated), the growth is 20.7% [100 µM] (inactive) and 17.1% [100 µM] (inactive) in the experiment with UACC-62 melanoma; 47.6% [100 µM] (inactive) and 37.5% [100 µM] (inactive) with TK-10 renal.

For the molecule `O=C(O)CCCC(=O)Nn1c(Cc2ccc(Cl)cc2)n[nH]c1=O`, the growth was 70.6% [100 µM] (inactive) and 92.1% [100 µM] (inactive) in the experiment on UACC-62 melanoma; 85.5% [100 µM] (inactive) and 95% [100 µM] (inactive) in the experiment with TK-10 renal.

In the case of `COc1ccc2c(c1)N(C(C)=O)CN1C(=O)CCC21` (configuration not stated), the growth was 87.4% [100 µM] (inactive) and 102% [100 µM] (inactive) in the experiment on UACC-62 melanoma; 93% [100 µM] (inactive) and 101% [100 µM] (inactive) in the experiment with TK-10 renal.

For `N#CC(=S)Nc1ccc(F)cc1`, the growth in the experiment with UACC-62 melanoma is 8.57% [100 µM] (active) and 0.965% [100 µM] (active); in the experiment with TK-10 renal, 33.9% [100 µM] (inactive) and 8.52% [100 µM] (active).

For the molecule `NC(=O)CC1OC(=O)Cc2cc3c(c(O)c21)C(=O)c1c(O)cccc1C3=O` (configuration not stated), the growth in the experiment with UACC-62 melanoma was 67.9% [100 µM] (inactive); with TK-10 renal, 57.5% [100 µM] (inactive).

Regarding `N/N=C(\C(=O)Nc1ccc([N+](=O)[O-])cc1)C(C1=Nc2cc([N+](=O)[O-])ccc2NC1)[N+](=O)[O-]` (configuration not stated), the growth in the experiment on UACC-62 melanoma is 42.3% [100 µM] (inactive) and 14.7% [100 µM] (inactive); in the experiment on TK-10 renal, 117% [100 µM] (inactive) and 4.46% [100 µM] (active).

With `Cc1ccc2c(sc(-c3ccc4c(c3)sc(-c3ccc5c(c3)sc(-c3ccc(N(C)C)cc3)[n+]5C)[n+]4C)[n+]2C)c1S(=O)(=O)O` (tested in a mixture with another compound), the growth in the experiment with UACC-62 melanoma is 48.6% [100 µM] (inactive) and 10.5% [100 µM] (inactive); with TK-10 renal, 106% [100 µM] (inactive) and 47.3% [100 µM] (inactive).

`COc1ccc2nc(N/N=C/c3ccc(C)s3)cc(C)c2c1`: the growth in the experiment with UACC-62 melanoma was -97.7% [100 µM] (active) and -100% [100 µM] (active); in the experiment with TK-10 renal it was -94.1% [100 µM] (active) and -97.3% [100 µM] (active).

On to `CC(C)=CCc1cc(C2COc3cc4c(c(O)c3C2=O)C=CC(C)(C)O4)c(O)cc1O` (configuration not stated), for which the growth is -86.8% [100 µM] (active) and -97.1% [100 µM] (active) with UACC-62 melanoma; -14.3% [100 µM] (active) and -100% [100 µM] (active) in the experiment with TK-10 renal.
